PubChem BioAssay (NCI)
This is part of a sample that, as a whole, favours compounds with a hit. Of some 83,000 tested, about 20% had one in any assay.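 Assay: single dose, 48 h. Readout: percent growth (0 = no net growth; negative = cell death). Active: <10.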 Active and inactive are the calls of the source.

Assays:
Assay in all cases: NCI-60 one-dose screen, 48 h (100 = growth as untreated, 0 = no growth, -100 = all killed)
Details in all cases: 10 µM unless noted
[1] = tested on: HCT-15 colon
[2] = tested on: HT29 colon
[3] = tested on: SNB-75 CNS
[4] = tested on: SNB-19 CNS
[5] = tested on: U251 CNS
[6] = tested on: PC-3 prostate
[7] = tested on: SK-MEL-5 melanoma
[8] = tested on: UACC-62 melanoma
[9] = tested on: LOX IMVI melanoma
[10] = tested on: SK-MEL-28 melanoma

Measured: growth

Nc1ccc(C2=NN(C(=O)c3cc(-c4ccc(Cl)cc4)nc4ccccc34)C(c3ccc(Cl)cc3)C2)cc1 (stereo not given)
inactive: [1] 26.3% | [2] 11.5% | [3] 67.5% | [4] 30.5% | [5] 31.5% | [6] 23.3% | [7] 28.3% | [8] 38% | [9] 48.3% | [10] 65%

CCOC(=O)c1c(C)nc2c(c1N)/C(=C/c1cccs1)C(=O)N2Cc1ccccc1
inactive: [1] 19.5% | [2] 57.3% | [3] 72.6% | [4] 68.1% | [5] 49.8% | [6] 51.8% | [7] 83.8% | [8] 67.6% | [9] 36.4% | [10] 90.2%

NS(=O)(=O)c1ccc(N2Cc3cc(Cl)ccc3OC3=C2C(=O)N(CC2CCCCC2)C3=O)cc1
active: [1] -79.2% | [2] -67.4% | [3] -98.4% | [4] -6.19% | [5] -91.3% | [6] -61.9% | [7] -94.4% | [8] -76.1% | [9] -86.2% | [10] -93.1%

C=C1C(=O)O[C@H]2[C@H]1CC/C(COC(=O)CCCCCCCCC(=O)OC/C1=C/CC[C@@]3(C)O[C@H]3[C@H]3OC(=O)C(=C)[C@@H]3CC1)=C\CC[C@@]1(C)O[C@@H]21
inactive: [3] 58.4% | [4] 43.8% | [5] 12.1%
active: [1] -31.6% | [2] -27.5% | [6] -6.62% | [7] -32.6% | [8] -18.8% | [9] -84.7% | [10] -12.8%

N#Cc1ccc(N2Cc3cc(Cl)ccc3OC3=C2C(=O)N(Cc2ccc(F)cc2)C3=O)cc1
active: [1] -54.9% | [2] -59.1% | [3] -3.4% | [5] -61.1% | [7] -33.1% | [8] -41.1% | [9] -93% | [10] -64.1%
inactive: [4] 57.8% | [6] 11.8%

COc1ccc2oc(=O)cc(-c3nc4ccc(N)cc4[nH]3)c2c1
inactive: [1] 97.7% | [2] 97.3% | [3] 53.6% | [4] 90.9% | [5] 86.2% | [6] 81.1% | [7] 81.5% | [8] 91.5% | [9] 78.6% | [10] 111%

Cc1nc2sc(C(=O)Nc3ccccc3Cl)c(N)c2cc1C(C)O (stereo not given)
inactive: [1] 61.4% | [2] 34.3% | [3] 72.8% | [4] 83.2% | [5] 66.5% | [6] 83.5% | [7] 80.7% | [8] 68.2% | [9] 74.5% | [10] 84.7%

CN1CCN(/C=C2\CC(C(=O)NCc3ccc(Cl)cc3Cl)NC2=O)CC1 (stereo not given)
inactive: [1] 108% | [2] 99% | [3] 106% | [4] 100% | [5] 100% | [6] 90.9% | [7] 95.8% | [8] 96.6% | [9] 100% | [10] 110%

C#C[C@@]1(O)[C@@H](CO)O[C@@H](n2cc(Br)c3c(N)ncnc32)[C@@H]1O
active: [1] 2.93% | [2] 3.26% | [3] -36.2% | [4] 2.58% | [5] -12.4% | [6] -2.77% | [7] 4.89% | [9] -56.8%
inactive: [8] 15.1% | [10] 58.2%

Cc1nnc(/N=C2\NC(=O)/C(=C/c3ccsc3)S2)s1
inactive: [1] 88% | [2] 90.6% | [3] 74.3% | [4] 100% | [5] 94.6% | [6] 89.6% | [7] 98.4% | [8] 102% | [9] 87.7% | [10] 101%

C(=C\c1cn(-c2ccccc2)nc1-c1ccccc1)/c1nnc(-c2c[nH]c3ccccc23)o1
inactive: [1] 69% | [2] 39.7% | [3] 17.6% | [4] 60.5% | [5] 20.9% | [6] 26% | [7] 59.4% | [8] 95.4% | [9] 47.6% | [10] 53.2%

C=C1C(=O)O[C@H]2[C@H]1CC/C(COC(=O)c1cc3ccccc3o1)=C\CC[C@@]1(C)O[C@@H]21
inactive: [3] 76.5% | [4] 16.7% | [5] 15.4%
active: [1] -68.6% | [2] -49.6% | [6] -8.8% | [7] 7.03% | [8] -37.7% | [9] -89.3% | [10] -48%

COCCOCCOCc1n(Cc2ccc3ccccc3c2)c2ccccc2[n+]1Cc1ccc2ccccc2c1
active: [2] -5.47% | [3] -4.1% | [6] 5.49% | [7] -91.9% | [8] -29.6% | [9] -26.6%
inactive: [1] 88.4% | [4] 23% | [5] 12.4% | [10] 16.8%
